In PubChem BioAssay (EPA / NIEHS):
Calls of active or inactive are those of the source. The calls were made as follows: active = hit-call score of the fitted dose curve at least 0.9, where 1 is the maximum; inactive = score below 0.9.

How the values were obtained:
[1] = ATG_E_Box_CIS: Attagene CIS-FACTORIAL HepG2 Assay for human Enhancer Box (E-box) (AID 2282936); conditions: HepG2 E-box cis-reporter transcription, actives raise or lower the signal
Procedure, shortened: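 Endogenous transcription factor activity was sensed in human HepG2 liver cells through transfected cis-promoter reporter units. After 24 h of dosing, total RNA was reverse-transcribed and reporter cDNA resolved by capillary electrophoresis.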

[2] = ATG_M_61_CIS: Attagene CIS-FACTORIAL HepG2 Assay for M61 Transcription Factor (Internal Marker) (AID 2282937); conditions: HepG2 Attagene CIS-FACTORIAL M61 internal marker reporter; actives raise or lower the signal
Procedure, shortened: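 Human liver HepG2, transient MRTU transfection (cis promoter elements), 24 h compound. Total RNA → oligo(dT) RT → PCR → FAM label → HpaI → CE. Internal background marker; bidirectional fitting, DMSO = baseline.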

[3] = ATG_EGR_CIS: Attagene CIS-FACTORIAL HepG2 Assay for human Early Growth Response 1 (EGR1) (AID 2282938); conditions: HepG2 Attagene CIS-FACTORIAL EGR reporter mRNA; actives raise or lower the signal
Procedure, shortened: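 Transient transfection of human HepG2 with multiple cis-regulated reporter units, chemical exposure 24 h, total RNA isolated. Reverse transcription, PCR, fluorescent labelling and capillary electrophoresis quantify reporter transcripts; activity fitted bidirectionally against DMSO.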

[4] = ATG_M_19_CIS: Attagene CIS-FACTORIAL HepG2 Assay for M19 Transcription Factor (Internal Marker) (AID 2282939); conditions: HepG2 Attagene CIS-FACTORIAL M19 internal marker reporter; actives raise or lower the signal
Procedure, shortened: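 Readout: fluorescent reporter-transcript fragments by capillary electrophoresis after RT-PCR. Human HepG2 liver cells carried transfected MRTU constructs reporting endogenous transcription-factor activity; exposure 24 h. Gain or loss of signal fitted relative to DMSO.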

[5] = ATG_Ets_CIS: Attagene CIS-FACTORIAL HepG2 Assay for human Erythroblast Transformation Specific (ETS) (AID 2282941); conditions: HepG2 ETS cis-reporter transcription, actives raise or lower the signal
Procedure, shortened: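 Multiplexed reporter transcript profiling: HepG2, 24 h treatment, total RNA to cDNA, PCR, 6-FAM labelling, HpaI cut, capillary electrophoresis. Gain- or loss-of-signal fitted against DMSO.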

[6] = ATG_FoxO_CIS: Attagene CIS-FACTORIAL HepG2 Assay for human Forkhead box O (FoxO) (AID 2282943); conditions: HepG2 Attagene cis-reporter, FoxO element, mRNA; actives raise or lower the signal
Procedure, shortened: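 24 h chemical exposure, HepG2 with transient cis-MRTU transfection. RNA extraction, oligo(dT) RT, reporter-specific PCR, primer-extension labelling, HpaI digestion, CE fragment analysis; bidirectional fit, DMSO baseline.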

[7] = ATG_GATA_CIS: Attagene CIS-FACTORIAL HepG2 Assay for human GATA Binding Protein (AID 2282944); conditions: HepG2 GATA cis-element reporter, Attagene multiplex mRNA; actives raise or lower the signal
Procedure, shortened: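 Read-out: fluorescent reporter mRNA fragments resolved by capillary electrophoresis after RT-PCR. Human liver HepG2 cells carried transiently transfected cis-regulated reporter constructs; chemicals incubated 24 h; gain or loss of signal fitted relative to DMSO.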

[8] = ATG_GLI_CIS: Attagene CIS-FACTORIAL HepG2 Assay for human Zinc Finger Protein GLI1 (AID 2282945); conditions: HepG2, Attagene cis-factorial reporter mRNA, GLI element; actives raise or lower the signal
Procedure, shortened: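 HepG2 cells transiently transfected with cis-promoter multiplexed reporter units report endogenous transcription factor activity. After 24 h chemical exposure, reporter mRNA was quantified by RT-PCR, 6-FAM labelling, HpaI digestion and capillary electrophoresis, with bidirectional fitting against DMSO.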

[9] = target: Bile acid receptor (Homo sapiens) (UniProt Q96RI1); experiment: ATG_IR1_CIS: Attagene CIS-FACTORIAL HepG2 Assay for human Nuclear Receptor Subfamily 1 Group H Member 4 (NR1H4), IR1 submotif (AID 2282946); conditions: IR1 reporter transcription, actives raise or lower the signal
Chain of Bile acid receptor (Homo sapiens) (Q96RI1 whole entry, looked up): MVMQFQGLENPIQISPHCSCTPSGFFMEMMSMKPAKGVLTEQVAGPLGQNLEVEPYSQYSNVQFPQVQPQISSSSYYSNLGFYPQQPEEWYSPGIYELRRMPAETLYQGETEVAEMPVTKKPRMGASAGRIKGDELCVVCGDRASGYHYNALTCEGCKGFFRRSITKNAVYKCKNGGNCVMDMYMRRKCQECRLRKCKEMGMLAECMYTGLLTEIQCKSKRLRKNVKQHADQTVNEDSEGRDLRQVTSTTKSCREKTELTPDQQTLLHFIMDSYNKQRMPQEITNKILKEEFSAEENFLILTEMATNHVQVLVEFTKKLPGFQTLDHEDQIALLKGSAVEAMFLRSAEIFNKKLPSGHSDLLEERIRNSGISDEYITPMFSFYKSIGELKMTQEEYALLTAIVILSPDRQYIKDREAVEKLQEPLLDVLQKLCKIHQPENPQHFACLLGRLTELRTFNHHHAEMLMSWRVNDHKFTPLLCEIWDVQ
Procedure, shortened: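 Readout: reporter transcript levels by RT-PCR with fluorescent capillary electrophoresis, from HepG2 cells transiently transfected with multiplexed cis-regulated reporters and dosed 24 h. Gain- or loss-of-signal fitted versus DMSO negative control.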

[10] = ATG_ISRE_CIS: Attagene CIS-FACTORIAL HepG2 Assay for human Interferon Regulatory Factor 1 (IRF1) binding to an Interferon-Stimulated Response Element (ISRE) (AID 2282948); conditions: HepG2 ISRE cis-reporter (Attagene), mRNA transcription readout; actives raise or lower the signal
Procedure, shortened: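 Signal reflects induction or loss of ISRE-linked reporter mRNA in transiently transfected HepG2 cells after a 24 h treatment, detected by fluorescent RT-PCR fragments on capillary electrophoresis and normalised to DMSO.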

[11] = ATG_M_32_CIS: Attagene CIS-FACTORIAL HepG2 Assay for M32 Transcription Factor (Internal Marker) (AID 2282949); conditions: HepG2 Attagene cis-factorial M32 reporter, mRNA; actives raise or lower the signal;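 also: background control marker of the multiplexed CIS panel rather than a real target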
Procedure, shortened: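 HepG2 human liver cells transiently transfected with cis-promoter-driven multiple reporter transcription units, dosed 24 h. Reporter mRNA quantified by RT-PCR, FAM-labelled primer extension, HpaI digest and capillary electrophoresis; bidirectional fit versus DMSO baseline.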

[12] = ATG_M_06_CIS: Attagene CIS-FACTORIAL HepG2 Assay for M06 Transcription Factor (Internal Marker) (AID 2282950); conditions: HepG2 Attagene CIS-FACTORIAL M06 internal marker reporter; actives raise or lower the signal
Procedure, shortened: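 Terse: HepG2, transient MRTU transfection (FuGene 6), 24 h dosing; total RNA, oligo(dT) RT, PCR, FAM label, HpaI cut, capillary electrophoresis; bidirectional fit vs DMSO baseline; background-control endpoint.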

[13] = target: Hypoxia-inducible factor 1-alpha (Homo sapiens) (UniProt Q16665); experiment: ATG_HIF1a_CIS: Attagene CIS-FACTORIAL HepG2 Assay for human Hypoxia Inducible Factor 1 (HIF1A) (AID 2282951); conditions: HepG2 Attagene cis-factorial HIF1a reporter transcription; actives raise or lower the signal
Chain of Hypoxia-inducible factor 1-alpha (Homo sapiens) (Q16665 whole entry, looked up, the tested form may be a part): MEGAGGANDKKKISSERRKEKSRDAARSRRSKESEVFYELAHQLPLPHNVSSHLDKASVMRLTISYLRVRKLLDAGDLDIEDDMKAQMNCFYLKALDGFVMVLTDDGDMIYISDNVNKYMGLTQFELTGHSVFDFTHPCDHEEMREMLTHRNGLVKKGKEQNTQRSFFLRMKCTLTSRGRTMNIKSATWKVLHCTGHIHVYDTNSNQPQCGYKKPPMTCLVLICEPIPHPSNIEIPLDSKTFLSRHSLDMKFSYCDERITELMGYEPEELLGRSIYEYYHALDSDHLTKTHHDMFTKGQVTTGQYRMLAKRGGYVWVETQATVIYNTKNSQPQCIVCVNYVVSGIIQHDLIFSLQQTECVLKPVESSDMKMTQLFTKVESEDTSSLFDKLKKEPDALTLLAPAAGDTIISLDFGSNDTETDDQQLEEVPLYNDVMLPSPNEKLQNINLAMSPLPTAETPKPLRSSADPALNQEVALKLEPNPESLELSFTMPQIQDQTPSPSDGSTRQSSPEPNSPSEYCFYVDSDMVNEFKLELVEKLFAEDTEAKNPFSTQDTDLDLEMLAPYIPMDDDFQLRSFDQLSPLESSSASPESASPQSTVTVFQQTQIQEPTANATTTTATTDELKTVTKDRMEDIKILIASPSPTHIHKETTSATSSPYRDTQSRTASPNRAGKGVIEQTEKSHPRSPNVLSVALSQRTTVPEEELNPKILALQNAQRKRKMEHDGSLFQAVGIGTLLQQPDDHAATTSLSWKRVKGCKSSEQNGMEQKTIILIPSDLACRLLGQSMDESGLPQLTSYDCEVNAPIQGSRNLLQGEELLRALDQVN
Procedure, shortened: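 Transient MRTU transfection of human HepG2 liver cells, 24 h compound treatment, then total RNA isolation, oligo(dT) reverse transcription, PCR amplification, fluorescent labelling and capillary electrophoresis of reporter fragments. Gain or loss relative to DMSO.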

[14] = target: Hepatocyte nuclear factor 6 (Homo sapiens) (UniProt Q9UBC0); experiment: ATG_HNF6_CIS: Attagene CIS-FACTORIAL HepG2 Assay for human Hepatocyte Nuclear Factor 6 (HNF6) (AID 2282952); conditions: HepG2 Attagene cis-factorial HNF6 reporter transcription; actives raise or lower the signal
Chain of Hepatocyte nuclear factor 6 (Homo sapiens) (Q9UBC0 whole entry, looked up, the tested form may be a part): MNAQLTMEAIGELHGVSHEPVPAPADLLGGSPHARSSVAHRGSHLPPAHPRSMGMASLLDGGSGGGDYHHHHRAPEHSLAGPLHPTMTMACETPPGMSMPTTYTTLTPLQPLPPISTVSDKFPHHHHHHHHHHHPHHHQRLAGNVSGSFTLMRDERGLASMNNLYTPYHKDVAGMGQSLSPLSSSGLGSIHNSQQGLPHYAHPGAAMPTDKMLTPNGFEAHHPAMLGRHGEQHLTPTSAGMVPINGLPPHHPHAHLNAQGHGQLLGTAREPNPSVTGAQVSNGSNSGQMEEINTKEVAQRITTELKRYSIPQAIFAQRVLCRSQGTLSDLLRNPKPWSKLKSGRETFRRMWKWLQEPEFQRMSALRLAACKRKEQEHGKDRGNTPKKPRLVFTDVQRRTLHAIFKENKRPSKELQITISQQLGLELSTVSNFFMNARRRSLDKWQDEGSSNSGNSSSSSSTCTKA
Procedure, shortened: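 First, HepG2 cells were transfected with the multiplexed cis reporter library and dosed with chemical for 24 h. Next, RNA was reverse-transcribed, PCR-amplified and fluorescently labelled. Finally, HpaI-digested fragments were read by capillary electrophoresis.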

[15] = target: Heat shock factor protein 1 (Homo sapiens) (UniProt Q00613); experiment: ATG_HSE_CIS: Attagene CIS-FACTORIAL HepG2 Assay for human Heat Shock Transcription Factor 1 (HSE) (AID 2282953); conditions: HepG2 HSE cis-reporter, Attagene RNA transcription; actives raise or lower the signal
Chain of Heat shock factor protein 1 (Homo sapiens) (Q00613 whole entry, looked up, the tested form may be a part): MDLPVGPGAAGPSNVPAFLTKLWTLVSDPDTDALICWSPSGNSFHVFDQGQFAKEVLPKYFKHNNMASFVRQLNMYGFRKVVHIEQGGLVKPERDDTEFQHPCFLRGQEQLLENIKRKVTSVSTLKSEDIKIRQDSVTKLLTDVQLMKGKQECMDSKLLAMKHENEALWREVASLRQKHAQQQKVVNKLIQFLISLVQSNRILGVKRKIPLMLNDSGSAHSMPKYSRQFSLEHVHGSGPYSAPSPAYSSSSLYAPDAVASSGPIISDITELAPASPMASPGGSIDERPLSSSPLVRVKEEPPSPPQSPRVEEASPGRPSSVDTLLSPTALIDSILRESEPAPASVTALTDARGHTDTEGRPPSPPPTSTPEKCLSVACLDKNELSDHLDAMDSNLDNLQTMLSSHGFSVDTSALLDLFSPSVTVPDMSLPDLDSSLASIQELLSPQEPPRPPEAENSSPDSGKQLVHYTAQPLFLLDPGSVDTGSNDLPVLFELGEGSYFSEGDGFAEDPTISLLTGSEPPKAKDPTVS
Procedure, shortened: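 Read-out: fluorescence of reporter-specific RT-PCR fragments separated by capillary electrophoresis. HepG2 carrying transfected cis-element reporter units; 24 h dosing; activity fitted in both directions relative to DMSO baseline.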

[16] = ATG_MRE_CIS: Attagene CIS-FACTORIAL HepG2 Assay for human Metal Responsive Element (MRE) (AID 2282954); conditions: HepG2 MRE cis-reporter transcription, Attagene multiplex; actives raise or lower the signal
Procedure, shortened: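 Cells were transfected with cis-promoter reporter transcription units, then dosed for 24 h. RNA was reverse-transcribed, amplified, fluorescently labelled and resolved by capillary electrophoresis, and activity was fitted in both directions relative to DMSO.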

[17] = ATG_PBREM_CIS: Attagene CIS-FACTORIAL HepG2 Assay for human Phenobarbital-responsive Enhancer Module (PBREM) (AID 2282955); conditions: HepG2 PBREM cis-reporter, Attagene multiplexed transcription; actives raise or lower the signal
Procedure, shortened: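 Endogenous transcription factors in human liver HepG2 cells drive a PBREM cis-element reporter, whose transcript level after 24 h treatment is quantified by RT-PCR with capillary electrophoresis; activity fitted in both directions against DMSO.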

[18] = target: Hepatocyte nuclear factor 3-beta (Homo sapiens) (UniProt Q9Y261); experiment: ATG_FoxA2_CIS: Attagene CIS-FACTORIAL HepG2 Assay for human Forkhead box A2 (FOXA2) (AID 2282942); conditions: HepG2 cis-reporter transcription factor activity, 24 h; actives raise or lower the signal
Chain of Hepatocyte nuclear factor 3-beta (Homo sapiens) (Q9Y261 whole entry, looked up): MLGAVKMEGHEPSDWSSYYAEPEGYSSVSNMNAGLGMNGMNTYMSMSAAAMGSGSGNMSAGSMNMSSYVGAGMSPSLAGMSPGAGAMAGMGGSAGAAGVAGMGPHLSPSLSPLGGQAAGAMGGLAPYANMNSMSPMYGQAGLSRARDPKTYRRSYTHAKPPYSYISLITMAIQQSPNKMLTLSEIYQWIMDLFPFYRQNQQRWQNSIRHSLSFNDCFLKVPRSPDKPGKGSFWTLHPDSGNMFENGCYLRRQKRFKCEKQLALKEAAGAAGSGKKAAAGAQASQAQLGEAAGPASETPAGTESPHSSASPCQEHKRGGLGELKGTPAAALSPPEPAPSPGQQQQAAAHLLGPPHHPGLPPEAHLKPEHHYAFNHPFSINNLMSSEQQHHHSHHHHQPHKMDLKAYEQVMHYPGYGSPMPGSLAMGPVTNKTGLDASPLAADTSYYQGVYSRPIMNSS
Procedure, shortened: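 Transient MRTU transfection of HepG2 liver cells; 24 h treatment; total RNA → oligo(dT) RT → PCR → FAM primer extension → HpaI cut → CE. Bidirectional fit vs DMSO.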

[19] = ATG_GRE_CIS: Attagene CIS-FACTORIAL HepG2 Assay for human Glucocorticoid Response Elements (GRE) (AID 2282947); conditions: HepG2 GRE cis-reporter, Attagene multiplex mRNA; actives raise or lower the signal
Procedure, shortened: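 Cells (HepG2) bearing transfected cis-promoter reporter transcription units were treated with chemical for 24 hours. Reporter mRNA was measured via RT-PCR with capillary electrophoresis, and activity was fitted in both directions relative to DMSO.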

SMILES | outcome [1] | outcome [2] | outcome [3] | outcome [4] | outcome [5] | outcome [6] | outcome [7] | outcome [8] | outcome [9] | outcome [10] | outcome [11] | outcome [12] | outcome [13] | outcome [14] | outcome [15] | outcome [16] | outcome [17] | outcome [18] | outcome [19] | AC50 [17]
CCCCCCCCCC(=O)OC | inactive | inactive | inactive | inactive | inactive | inactive | inactive | inactive | inactive | inactive | inactive | inactive | inactive | inactive | inactive | inactive | inactive |  |  | 
COc1cc(Cl)c(OC)cc1N | inactive | inactive | inactive | inactive |  | inactive | inactive | inactive | inactive | inactive | inactive | inactive | inactive | inactive | inactive | inactive |  | inactive | inactive | 
ON=C1CCCCC1 | inactive | inactive | inactive | inactive | inactive | inactive | inactive | inactive |  | inactive | inactive | inactive | inactive | inactive |  | inactive | inactive |  | inactive | 
CCCCCCOC(=O)C(C)C | inactive | inactive | inactive | inactive | inactive | inactive | inactive | inactive | inactive | inactive | inactive | inactive | inactive | inactive | inactive | inactive |  |  |  | 
CN(C)c1cccc(O)c1 | inactive | inactive | inactive | inactive | inactive | inactive | inactive | inactive |  | inactive | inactive | inactive | inactive | inactive | inactive | inactive | inactive |  | inactive | 
CCC1(c2ccccc2)C(=O)NCNC1=O | inactive | inactive | inactive | inactive | inactive | inactive | inactive | inactive | inactive | inactive | inactive | inactive |  | inactive | inactive | inactive | inactive |  | inactive | 
CN1C(=O)c2ccccc2C1=O | inactive | inactive | inactive | inactive | inactive |  | inactive | inactive |  | inactive | inactive | inactive | inactive | inactive |  | inactive | inactive |  | inactive | 
Cc1cc(=O)oc2cc(N(C)C)ccc12 | inactive | inactive | inactive | inactive |  | inactive | inactive | inactive | inactive | inactive | inactive | inactive | inactive | inactive | inactive | inactive |  | inactive | inactive | 100 µM (active)
